Test results from PubChem BioAssay AID720597 (Broad Institute, 2013).
Potency and affinity values are given separately. Calls of active or inactive are those of the source.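 How the source made its calls: active means fitted half-maximal dose no more than twice the top valid tested dose, for compounds that lower signal; inconclusive means fit invalid, or curve flat with activity between -70 and -30; inactive means potency past limit, curve flat within ±30, or signal increasing.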

Target: NAD-dependent protein deacylase sirtuin-5, mitochondrial (Homo sapiens) (UniProt Q9NXA8)
Test: blockers of sirtuin-5 peptide desuccinylation – biochemical, fluorescence imaging, cherry-pick, set 6, dose response (AID 720597);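 further: lower AMC signal can also come from blocking the trypsin step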
Conditions: Purified SirT5, succinyl-peptide-AMC/trypsin fluorescence; series mostly up to 15 µM

Chain of NAD-dependent protein deacylase sirtuin-5, mitochondrial (Homo sapiens) (Q9NXA8 whole entry, looked up): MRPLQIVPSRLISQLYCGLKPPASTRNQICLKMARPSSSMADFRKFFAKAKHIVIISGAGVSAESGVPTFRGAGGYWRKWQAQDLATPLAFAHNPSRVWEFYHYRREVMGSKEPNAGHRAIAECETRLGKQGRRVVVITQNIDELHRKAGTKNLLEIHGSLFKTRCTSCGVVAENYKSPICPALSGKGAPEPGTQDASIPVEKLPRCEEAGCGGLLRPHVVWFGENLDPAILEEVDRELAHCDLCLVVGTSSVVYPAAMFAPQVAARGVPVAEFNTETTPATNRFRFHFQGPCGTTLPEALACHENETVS

outcome, inactive:
O=C(CN1CCOCC1)N1CCCCN2[C@H](C1)[C@H](c1ccc(-c3ccccc3F)cc1)[C@@H]2CO
CN(C)C(=O)c1cccc(-c2ccc([C@H]3[C@H]4CN(S(C)(=O)=O)CCCCN4[C@H]3CO)cc2)c1
O=C(C[C@@H]1C[C@H]2c3cc(NC(=O)C4CCC4)ccc3O[C@H]2[C@H](CO)O1)NCc1ccc(-c2ccccc2)cc1
CCCC#Cc1ccc2c(c1)O[C@@H](CN(C)C(=O)c1cnccn1)[C@@H](C)CN([C@@H](C)CO)S2(=O)=O
C[C@@H]1CN([C@H](C)CO)C(=O)c2cccc(NC(=O)c3ccncc3)c2O[C@H]1CN(C)S(C)(=O)=O
CCN1[C@@H]2c3ccc(-c4ccccc4)c(=O)n3C[C@@H]2[C@@H](CO)[C@@H]1C(=O)NCc1ccccc1
COc1ccc(S(=O)(=O)Nc2ccc3c(c2)C(=O)N([C@H](C)CO)C[C@@H](C)[C@@H](CN(C)Cc2ccc(Oc4ccccc4)cc2)O3)cc1
C[C@H](CO)N1C[C@H](C)[C@H](CN(C)S(=O)(=O)c2ccc(Cl)cc2)OCCCC[C@H](C)Oc2ccc(NC(=O)Nc3ccc4c(c3)OCO4)cc2C1=O
CCC(=O)N(C)C[C@@H]1Oc2ncc(-c3ccc(F)cc3)cc2C(=O)N([C@@H](C)CO)C[C@@H]1C
CN(C)C(=O)c1cccc(-c2ccc([C@@H]3[C@@H](CO)N4CCCCN(S(C)(=O)=O)C[C@H]34)cc2)c1
Cc1cccc(-c2ccc([C@H]3[C@H]4CN(S(=O)(=O)c5cccc(F)c5)CC(=O)N4[C@H]3CO)cc2)c1
COc1ccc(S(=O)(=O)Nc2ccc3c(c2)CC(=O)N([C@@H](C)CO)C[C@@H](C)[C@H](CN(C)CC2CCCCC2)O3)cc1
CS(=O)(=O)Nc1ccc2c(c1)[C@H]1C[C@@H](CC(=O)NCCc3ccccc3)O[C@@H](CO)[C@H]1O2
COc1ccc(CN(C)C[C@H]2Oc3ccc(NS(=O)(=O)c4ccc(Cl)cc4)cc3CC(=O)N([C@@H](C)CO)C[C@@H]2C)cc1
COc1ccc(NC(=O)N(C)C[C@H]2Oc3ccc(NS(=O)(=O)c4ccc(F)cc4)cc3C(=O)N([C@H](C)CO)C[C@H]2C)cc1
C[C@@H]1CN([C@H](C)CO)C(=O)c2cc(NC(=O)CCC(F)(F)F)ccc2O[C@@H](C)CCCCO[C@@H]1CN(C)Cc1ccc(C(F)(F)F)cc1
Cc1ccc(S(=O)(=O)Nc2ccc3c(c2)C(=O)N([C@H](C)CO)C[C@@H](C)[C@@H](CN(C)S(=O)(=O)c2ccccc2)OCCCC[C@@H](C)O3)cc1
C[C@H]1CCCCO[C@@H](CN(C)C(=O)Nc2ccc(C(F)(F)F)cc2)[C@@H](C)CN([C@@H](C)CO)C(=O)c2cc(NS(=O)(=O)c3ccc(Cl)cc3)ccc2O1
C[C@@H]1CN([C@@H](C)CO)S(=O)(=O)c2ccc(/C=C/c3ccccc3)cc2O[C@@H]1CN(C)C(=O)NC1CCCCC1
C[C@H]1CN([C@@H](C)CO)S(=O)(=O)c2ccc(-c3cncnc3)cc2O[C@H]1CN(C)Cc1ccccn1
Cc1ccc(S(=O)(=O)N(C)C[C@H]2OCCCC[C@@H](C)Oc3ccc(NS(=O)(=O)c4ccccc4)cc3C(=O)N([C@H](C)CO)C[C@H]2C)cc1
CCCC#Cc1ccc2c(c1)[C@@H]1[C@@H](CCN1S(=O)(=O)c1ccccc1C)[C@@H](CO)N2
CC(=O)N(C)C[C@H]1Oc2ncc(C#CCC3CCCC3)cc2C(=O)N([C@@H](C)CO)C[C@H]1C
COc1cccc(NC(=O)N2CC(=O)N3[C@H](CO)[C@@H](c4ccc(C#CCC5CCCC5)cc4)[C@@H]3C2)c1
COc1ccc(S(=O)(=O)N(C)C[C@H]2OCCCC[C@@H](C)Oc3ccc(NS(=O)(=O)c4ccc(Cl)cc4)cc3C(=O)N([C@H](C)CO)C[C@H]2C)cc1
COc1ccc(C#Cc2ccc([C@@H]3[C@@H](CO)N4C(=O)CN(C(=O)c5cccnc5)C[C@@H]34)cc2)cc1
COc1ccc(NC(=O)N(C)C[C@@H]2Oc3cc(C#CCC(C)C)ccc3S(=O)(=O)N([C@@H](C)CO)C[C@H]2C)cc1
C[C@H]1CN([C@@H](C)CO)S(=O)(=O)c2ccc(C#CC3CC3)cc2O[C@H]1CN(C)Cc1ccccc1F
